Screening data as filed in PubChem.
CF NFkB block: cystic fibrosis NF-kB activation inhibition; KKLEB NF-kB-GFP reporter, PAF-induced, GFP fluorescence overnight; inhibition, % at 5 µM; hit rate 0.86% among 360,000; AID 588850;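 active means at least 50% inhibition at 5 µM, scaled per plate between neutral and stimulator controls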;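 further: PAF is a Pseudomonas aeruginosa culture filtrate used as stimulus; plate controls were PAF-stimulated DMSO wells for no effect and unstimulated DMSO wells for full effect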
Peg3 prom inh: Peg3 promoter activity inhibition | HeLa PEG-Prom luciferase reporter, luminescence, overnight | inhibition, % at 20 µM | hit rate 1.7% among 360,000;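 active means inhibition of at least 50% at 20 µM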
KKLEB tox: CF airway cell cytotoxicity counter-screen; AID 602141; hit rate 0.36% among 360,000; KKLEB CF airway cells viability, ATPlite luminescence, overnight; hits give low values; cells stimulated with P. aeruginosa culture filtrate; activity change (cytotoxicity), % at 5 µM;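 active means corrected activity change at or below -50% at 5 µM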
Shn3 3UTR inh: reduces Shn3 3'UTR luciferase signal in osteoblasts. Clone20 osteoblast Shn3 3'UTR firefly luciferase, 24 h. inhibition, % at 12.5 µM. hit rate 0.52% among 360,000;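 active means mean inhibition of at least 75% with every replicate also reaching 75%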;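 further: 0% = median of neutral control wells and 100% = pilot-screen positive control compound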
HIF-2a inh: HIF-2a inhibition; AID 624352; 786-0 RCC cells HIF-2a reporter, luciferase luminescence, overnight; inhibition, % at 18.8 µM; hit rate 0.72% among 360,000;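 active means inhibition of the luminescence signal of 40% or more relative to plate controls, in a single-dose primary screen at 18.75 µM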
TRPM1 prom inh: reduces MITF-dependent TRPM1 promoter luciferase signal. hit rate 0.83% among 330,000. SK-MEL-5 TRPM1 promoter luciferase, 24 h. inhibition, % at 12.5 µM;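 active means mean inhibition across replicates of 60% or more, whatever share of single replicates reaches that level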
CF NFkB conf: confirmation of cystic fibrosis induced NF-kB inhibitors; hit rate 64% among 1,300; shares compounds with CF NFkB block; inhibition, % at 5 µM; AID 602472; KKLEB CF airway cells, PAF-induced NF-kB-GFP fluorescence, overnight; in the data active means inhibition above about 40%;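 further: stimulus PAF is a Pseudomonas aeruginosa filtrate and not platelet activating factor; plate controls were DMSO wells with stimulus for no effect and unstimulated DMSO wells for full effect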
Mdm2 MdmX conf: Mdm2/MdmX (human) interaction inhibition, confirmed; shares compounds with HIF-2a inh; SaOS-2 split-luciferase Mdm2/MdmX complementation, luminescence; inhibition, % at 8 µM; hit rate 99% among 740;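 active means mean inhibition of the luminescence signal across two replicates at or above 26 percent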
Target sequence (O15151 whole entry, looked up): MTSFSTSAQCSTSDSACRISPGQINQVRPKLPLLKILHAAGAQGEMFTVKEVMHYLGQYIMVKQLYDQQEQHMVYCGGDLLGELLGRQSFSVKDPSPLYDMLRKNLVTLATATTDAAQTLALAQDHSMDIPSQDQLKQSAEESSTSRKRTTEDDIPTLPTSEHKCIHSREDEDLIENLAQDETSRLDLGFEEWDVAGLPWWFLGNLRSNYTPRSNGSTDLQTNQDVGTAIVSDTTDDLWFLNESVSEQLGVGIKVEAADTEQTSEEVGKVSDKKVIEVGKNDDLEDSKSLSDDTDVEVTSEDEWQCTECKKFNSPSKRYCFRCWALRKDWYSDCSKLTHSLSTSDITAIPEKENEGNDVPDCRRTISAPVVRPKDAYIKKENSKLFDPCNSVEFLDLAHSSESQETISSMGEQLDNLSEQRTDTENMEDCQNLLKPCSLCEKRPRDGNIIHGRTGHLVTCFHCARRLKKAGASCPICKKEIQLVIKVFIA
Target sequence (Q00987 whole entry, looked up): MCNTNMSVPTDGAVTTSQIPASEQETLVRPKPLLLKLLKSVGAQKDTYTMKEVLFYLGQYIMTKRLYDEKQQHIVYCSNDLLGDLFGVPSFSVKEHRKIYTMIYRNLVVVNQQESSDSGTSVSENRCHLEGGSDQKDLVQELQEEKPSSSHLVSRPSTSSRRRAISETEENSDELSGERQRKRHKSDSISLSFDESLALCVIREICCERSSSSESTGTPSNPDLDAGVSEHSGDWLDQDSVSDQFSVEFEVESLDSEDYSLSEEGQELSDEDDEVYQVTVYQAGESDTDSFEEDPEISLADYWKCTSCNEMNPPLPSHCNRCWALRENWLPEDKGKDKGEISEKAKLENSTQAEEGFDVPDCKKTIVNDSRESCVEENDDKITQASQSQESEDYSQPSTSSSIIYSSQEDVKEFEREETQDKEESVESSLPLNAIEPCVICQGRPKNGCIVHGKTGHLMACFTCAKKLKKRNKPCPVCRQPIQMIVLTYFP
HIF-2a conf: HIF-2a inhibition, single concentration confirmation. inhibition, % at 18.8 µM. AID 651580. shares compounds with HIF-2a inh. hit rate 56% among 1,800. 786-0 RCC cells, HIF-2a luciferase reporter luminescence, overnight;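 active means mean inhibition across four replicates of at least 40 percent at the single tested concentration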
HIF-1a cs: HIF-1a inhibition counter-screen for HIF-2a hits; shares compounds with HIF-2a inh; MiaPaCa-2 HIF-1a luciferase reporter, desferoxamine, overnight; inhibition, % at 18.8 µM; hit rate 72% among 1,800; AID 651589;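 active means mean inhibition of the reporter signal across four replicates at the single tested dose of 50% or more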
Starred values were filed as active, the others as inactive; / = no result shown. Rows were chosen to be rich in hits. Some 2.8% of all compounds tested hit in one or more screens of this group.

SMILES | CF NFkB block | Peg3 prom inh | KKLEB tox | Shn3 3UTR inh | HIF-2a inh | TRPM1 prom inh | CF NFkB conf | HIF-2a conf | HIF-1a cs | others
Cc1ccc2nc(C)cc(C(=O)N/N=C/c3ccncc3)c2c1 | 1.8 | 1.6 | -17.7 | -1.7 | 13.3 | 8.5 | / | / | /
COc1ccc2cc3c(N)nn(C(=O)Cc4ccccc4OC)c3nc2c1 | 54.5* | 41.9 | -10.3 | 4.0 | 35.9* | 26.6 | 67.9* | 13.5 | 88.6*
O=C(O)CN1C(=O)/C(=C\c2cc(Br)ccc2OCc2ccccc2Cl)SC1=S | 4.5 | -19.5 | -7.7 | -5.8 | -21.8 | 10.3 | / | / | /
COc1ccc(NC(=O)CN(C)CC(=O)Nc2cccc(F)c2)cc1S(=O)(=O)N1CCCCC1 | 0.3 | 21.5 | -1.7 | 1.0 | 18.8 | 12.7 | / | / | /
CN(CC(=O)Nc1c(Cl)cccc1Cl)C(=O)c1cc(S(=O)(=O)N(C)C)ccc1N1CCCC1 | 22.2 | 12.0 | -9.7 | -13.6 | 10.9 | 2.7 | / | / | /
CC(=O)Nc1cccc(C(=O)/C=C/c2ccc(Br)cc2)c1 | 77.9* | 101.4* | -16.0 | 9.5 | 91.7* | 39.1 | -69.0 | 15.9 | 105.5* | Mdm2 MdmX conf=103.2*
COc1ccc(CCN(C)C(=O)COc2cccc(-n3cnnn3)c2)cc1OC | 3.3 | -1.5 | 1.9 | 2.8 | -58.0 | 1.6 | / | / | /
CC(O)(c1ccc(F)c(F)c1)c1nc(-c2cccc(C(F)(F)F)c2)cs1 (stereo not given) | -1.1 | 10.0 | -17.3 | 3.6 | 5.4 | / | / | / | /
COc1ccc(-c2cn[nH]c2-c2ccc(OCc3ccccc3)cc2O)cc1 | 70.0* | 16.7 | -13.8 | 12.6 | 10.4 | -2.5 | 88.7* | / | / | Mdm2 MdmX conf=90.0*
CC(C)(C)OC(=O)NCC1CCC(C(=O)NC[C@H](CC(=O)O)c2ccc(Cl)cc2)CC1 (stereo not given in full) | 0.2 | -2.3 | 11.9 | -4.0 | 11.7 | 5.7 | / | / | /
N#CC(C#N)=C1C=CC=CN1/C(=C\c1ccco1)C(=O)c1ccc(-c2ccccc2)cc1 | 83.3* | 109.6* | -50.0 | 15.8 | 82.9* | 72.7* | -50.8 | 96.5* | 106.3*
C=C1C(=O)O[C@H]2C[C@H]1[C@@H](OC(C)=O)C/C(C)=C/CC/C(C)=C\CC[C@]2(C)O | 77.4* | 89.2* | -16.3 | 71.1 | 94.4* | 99.3* | 65.2* | 96.2* | 105.4*
CC(=O)c1ccc(NC2=C(N3CCOCC3)C(=O)c3ccccc3C2=O)cc1 | -25.5 | -17.7 | 7.8 | -28.6 | -34.2 | 18.0 | / | / | /
CCOC(=O)c1nn(-c2ccccc2Cl)c(=O)cc1OCC(=O)Nc1cccc(OC)c1 | -17.9 | -1.6 | 2.8 | 5.8 | 8.0 | 4.8 | / | / | /
Cc1ccc(-n2nnnc2Sc2ccc(S(=O)(=O)NCCN(C)C)cc2[N+](=O)[O-])cc1 | 91.0* | 100.3* | -31.1 | -46.1 | 76.8* | 91.7* | 50.8* | 18.4 | 105.5*
Cc1ccc(O)c(C(=O)c2cnn(C(=O)c3cccc(S(=O)(=O)N(C)C)c3)c2)c1 | 46.4 | -3.2 | -0.1 | 7.0 | 18.0 | -4.8 | / | / | /
Cc1cc(C)c(C(=O)/C=C/c2ccc(C(C)C)cc2)c(=O)[nH]1 | 59.2* | 68.1* | -21.7 | -15.8 | 59.4* | 15.2 | 53.3* | 52.5* | 102.2* | Mdm2 MdmX conf=102.7*
C=CCOc1ccccc1C(=O)/C=C1/C(=O)Nc2ccccc21 | 92.3* | 75.6* | -48.6 | 64.0 | 79.7* | 7.0 | 36.9 | 32.0 | 54.9*
COc1ccc(C(=O)/C=C2/C(=O)Nc3ccccc32)c(OC)c1 | 84.1* | 103.0* | -40.5 | 53.3 | 90.6* | 46.0 | 28.8 | 63.5* | 88.0*
Nc1ncnc2c1c(-c1ccc(Oc3ccccc3)cc1)cn2C1CCCC1 | 52.8* | 71.5* | -9.8 | 89.8* | 67.0* | 6.1 | 80.8* | 54.7* | 64.7*
COc1ccc(-c2oc3ccccc3c(=O)c2OCC(=O)O)cc1 | -6.3 | -4.9 | 7.4 | -3.2 | 7.2 | -7.9 | / | / | /
Nc1ncc([N+](=O)[O-])c(N2CCCCCC2)n1 | 67.1* | 13.7 | 2.3 | 13.5 | 7.7 | -3.6 | 91.3* | / | / | Mdm2 MdmX conf=84.2*
CC(=O)OCC(=O)Nc1ccc([N+](=O)[O-])cc1Cl | -23.4 | 2.6 | -0.9 | 7.9 | 9.8 | -1.5 | / | / | /
COc1ccc(S(=O)(=O)N2CCCCC2)cc1NC(=O)c1ccc([N+](=O)[O-])o1 | 74.8* | 41.7 | -0.6 | 33.6 | 53.4* | 85.1* | -9.2 | 8.9 | 76.5*
C[C@H](O)[C@@H]1CN2CCc3c([nH]c4ccccc34)[C@@H]2C[C@@H]1N(C)C(=O)Nc1cccc2ccccc12 | -0.4 | 3.0 | -11.9 | 4.8 | 6.2 | / | / | / | /
SMILES | CF NFkB block | Peg3 prom inh | KKLEB tox | Shn3 3UTR inh | HIF-2a inh | TRPM1 prom inh | CF NFkB conf | HIF-2a conf | HIF-1a cs | others
O=C(NCc1ccccc1)C(c1ccccc1)N(C(=O)c1csnn1)c1ccccc1 (stereo not given) | 19.2 | 31.2 | -6.3 | 10.5 | 17.6 | 9.3 | / | / | /
COc1cccc(-c2ccc3ncnc(NCc4ccc5c(c4)OCO5)c3c2)c1 | 79.7* | -25.2 | -5.7 | -2.5 | -34.9 | -6.5 | 81.4* | / | / | Mdm2 MdmX conf=85.0*
Cn1nnnc1Sc1ncnc2scc(-c3ccc(C#N)cc3)c12 | 77.1* | 102.9* | -48.0 | 80.2 | 90.5* | 91.7* | 2.9 | 94.3* | 107.2* | Mdm2 MdmX conf=103.0*
O=C1C(=O)N(CCS(=O)(=O)c2ccccc2)c2ccc(F)cc21 | 65.6* | 4.8 | -16.8 | -3.0 | -12.7 | 55.4 | 22.0 | / | /
C=CCN1C(=O)c2ccc(C(=O)NCCc3ccc(OC)c(OC)c3)cc2C1=O | -6.4 | 1.0 | -3.0 | 3.2 | 18.5 | 11.8 | / | / | /
N#CC1(NC(=O)Cn2ncc(Cl)c(Cl)c2=O)CCCCC1 | 80.7* | 93.5* | 2.7 | 23.9 | 86.6* | 48.7 | 13.9 | 58.9* | 107.0*
CC(=O)N1CCN(c2ccc(NC(=O)c3ccc([N+](=O)[O-])o3)cc2Cl)CC1 | 62.3* | 100.7* | -26.6 | 96.3* | 88.2* | 95.2* | 8.2 | 52.1* | 82.8*
O=C(Nc1cccn2nc(COCCO)nc12)C(c1ccccc1)c1ccccc1 | -28.8 | 18.6 | -2.4 | -0.8 | 3.1 | / | / | / | /
Cn1nnnc1Sc1ncnc2scc(-c3cccc(F)c3)c12 | 65.8* | 101.8* | -16.7 | 68.4 | 74.9* | 77.5* | 29.2 | 53.7* | 104.0* | Mdm2 MdmX conf=103.0*
O=[N+]([O-])C1C(c2ccccc2)C12c1ccccc1-c1ccccc12 (stereo not given) | 67.9* | 53.3* | -32.1 | 29.0 | 49.1* | / | 46.3* | 42.6* | -10.7
COc1ccc2[nH]c(=O)c(CN(CC3CCCO3)C(=S)Nc3ccccc3)cc2c1 (stereo not given) | -3.9 | 27.7 | 7.7 | 21.6 | 10.4 | 5.2 | / | / | /
